# Records with an inconclusive call do not appear. The source made the active and inactive calls. The calls were made as follows: active = hit-call score of the fitted dose curve at least 0.9, where 1 is the maximum; inconclusive = response in the unintended direction; inactive = score below 0.9.
# Read-out: organic anion transporter (SLCO1B1), SLCO1B1 (gene 10599)
# Assay: CLD_SLCO1B1_24hr: CellzDirect (CLD) Gene Expression Assay for organic anion transporter (SLCO1B1) at 24 hours (AID 2283690)
# Procedure: CLD_24hr is a cell-based, multiplexed-readout assay that uses hepatocyte, a human liver primary cell, with measurements taken at 24 hours after chemical dosing in a 96-well plate.CLD_SLCO1B1_24hr is one of 16 assay component(s) measured or calculated from the CLD_24hr assay. It is designed to make measurements of mRNA induction, a form of inducible reporter, as detected with chemiluminescence signals by Quantitative Nuclease Protection Assay (qNPA) technology.Data from the assay component CLD_SLCO1B1_24hr was analyzed at the endpoint, CLD_SLCO1B1_24hr, in the positive analysis fitting direction relative to DMSO as the negative control and baseline of activity. Using a type of inducible reporter, gain-of-signal activity can be used to understand changes in the reporter gene as they relate to the gene SLCO1B1. Furthermore, this assay endpoint can be referred to as a primary readout. To generalize the intended target to other relatable targets, this assay endpoint is annotated to the transporter intended target family, where subfamily is organic anion transporter.
# Human hepatocyte cultures were treated daily for two consecutive days with fresh dosing solutions containing appropriate concentrations of the 320 ToxCast chemicals (chemical identities were blinded to CellzDirect and other ToxCast collaborators), vehicle control (0.2% DMSO), and positive control inducers as summarized in Table 1. Due to the large number of treatment groups and chemicals examined, the ToxCast chemicals were divided into two groups (spanning two independent cultures of hepatocytes from separate donor preparations (Hu778: ToxCast plates 1 and 2; Hu776: ToxCast plates 3 and 4). Each preparation of human hepatocyte cultures was treated with respective vehicle control, medium only control, set of six positive controls/reference chemicals for the five hepatic receptor pathways, and a subset of eight of the ToxCast chemicals (indoxacarb, pyrithiobac-sodium, norflurazon, cyhalofop-butyl, methomyl, thiram, acetochlor, and propiconazole). These replicate data, coupled with internal replicates designed within the blinded ToxCast chemical library, provided additional data to evaluate interindividual differences between hepatocyte preparations and their potential impact on chemical profiles.Cell morphology and integrity were evaluated using phase-contrast microscopy as an indicator of hepatocyte cell health (Tyson & Green, 1987). Cultures for each treatment group (i.e., media, vehicle [0.2% DMSO], positive control inducers [multiple concentrations], and the ToxCast chemicals [multiple concentrations]) were observed and cell morphology was assessed relative to vehicle control cultures at each harvest time point (0, 6, 24, or 48 h). […] Images were evaluated at the conclusion of the study to assess changes in cell integrity and account for the effects of chemical exposure on uncharacteristic changes in concentration-dependent gene expression profiles. The results from these determinations of apparent cytotoxicity were annotated (yes/no) alongside the corresponding qNPA data for reference.At the conclusion of each treatment period, hepatocyte cultures (96-well) were washed with 1 volume of HBSS, lysed by addition of 25 ul ArrayPlate lysis buffer (HTG, Tucson, AZ), and 70 ul/well of Denaturation Oil, denatured by incubation at 95C for 10 min, and frozen at approximately -70C until analysis by nuclease protection assay (qNPA) (Roberts et al., 2007). For qNPA analysis, cell lysates were thawed at 50C for approximately 30 min, qNPA probes were added, and samples were incubated at 95C for 10 min to begin the detection process by denaturing the target RNA, dissociating the duplexes and secondary structure hybridization. At the conclusion of the hybridization period, S1 nuclease reagent was added to each sample to digest all nonprotected nucleotides at 50C for 60-90 min. […]
row,Compound,outcome
1,COC(=O)C(C)Oc1ccc(Oc2ccc(Cl)cc2Cl)cc1 (stereo unspecified),inactive
2,N#Cc1cc(Br)c(O)c(Br)c1,inactive
3,C=CC1(C)OC(=O)N(c2cc(Cl)cc(Cl)c2)C1=O (stereo unspecified),inactive
4,CNC(=O)ON=CC(C)(C)SC,inactive
5,COc1nc(C)nc(NC(=O)NS(=O)(=O)c2ccccc2CCC(F)(F)F)n1,inactive
6,O=C(O)c1nc(Cl)ccc1Cl,inactive
7,COc1ccc(C(c2ccc(OC)cc2)C(Cl)(Cl)Cl)cc1,inactive
8,CCON=C(CC)C1=C(O)CC(c2c(C)cc(C)cc2C)CC1=O (stereo unspecified),inactive
9,C=CCC1=C(C)C(OC(=O)C2C(C=C(C)C)C2(C)C)CC1=O (stereo unspecified),inactive
10,CCNc1nc(Cl)nc(NCC)n1,inactive
11,Cc1c(F)c(F)c(COC(=O)C2C(/C=C(\Cl)C(F)(F)F)C2(C)C)c(F)c1F (stereo unspecified),inactive
12,CC(C)(C)c1ccc(CSc2cnn(C(C)(C)C)c(=O)c2Cl)cc1,inactive
13,C#CCOS(=O)OC1CCCCC1Oc1ccc(C(C)(C)C)cc1 (stereo unspecified),inactive
14,COC(=O)C=C(C)OP(=O)(OC)OC,inactive
15,Oc1ccccc1-c1ccccc1,inactive
16,CC(C)C1(C)N=C(c2nc3ccccc3cc2C(=O)O)NC1=O (stereo unspecified),inactive
17,Cc1cc(Cl)ccc1OCC(=O)O,inactive
18,COP(N)(=O)SC (stereo unspecified),inactive
19,CCc1nn(C)c(C(=O)NCc2ccc(C(C)(C)C)cc2)c1Cl,inactive
20,CC1COC(Cn2cncn2)(c2ccc(Oc3ccc(Cl)cc3)cc2Cl)O1 (stereo unspecified),inactive
21,CCOc1cc(Oc2ccc(C(F)(F)F)cc2Cl)ccc1[N+](=O)[O-],inactive
22,COC(=O)N(OC)c1ccccc1COc1ccn(-c2ccc(Cl)cc2)n1,inactive
23,CCOC(=O)CC(SP(=S)(OC)OC)C(=O)OCC (stereo unspecified),inactive
24,COc1nc(C)nc(NC(=O)NS(=O)(=O)c2ccccc2Cl)n1,inactive
25,COC(=O)c1ccccc1C(=O)OC,inactive
26,O=C(Nc1ccccc1)Nc1ccnc(Cl)c1,inactive
